Measured values as given in PubChem BioAssay (NCI).
The panel holds about 83,000 compounds, 20% with a hit somewhere; the sample as a whole holds those more often.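 How to read the values: 0–100, growth inhibition (40 = 60% inhibited); 0, no net growth; -100 to 0, cell death (-40 = 40% of starting cells died; -100 = all dead).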 Activity calls are given as the source filed them. Rule for the calls: active = growth percent below 10; inactive = the rest.

Assays:
Assay in all cases: NCI-60 one-dose screen, 48 h (100 = growth as untreated, 0 = no growth, -100 = all killed)
Conditions in all cases: 10 µM
[1] = tested on: SR leukemia
[2] = tested on: RPMI-8226 leukemia
[3] = tested on: OVCAR-8 ovarian
[4] = tested on: OVCAR-5 ovarian
[5] = tested on: OVCAR-4 ovarian
[6] = tested on: SK-OV-3 ovarian
[7] = tested on: IGROV1 ovarian
[8] = tested on: OVCAR-3 ovarian
[9] = tested on: HS 578T breast
[10] = tested on: NCI/ADR-RES ovarian
[11] = tested on: T-47D breast
[12] = tested on: BT-549 breast
[13] = tested on: MDA-MB-435 melanoma
[14] = tested on: SW-620 colon
[15] = tested on: MCF7 breast
[16] = tested on: HCT-116 colon
[17] = tested on: HCC-2998 colon
[18] = tested on: KM12 colon

Measured: growth

CCOC(=O)c1sc(Nc2ncccn2)nc1-c1ccccn1
active: [15] 7.18%
inactive: [1] 62.7% | [2] 92% | [3] 85.7% | [4] 93.1% | [5] 42% | [6] 76.4% | [7] 87.4% | [8] 82.3% | [9] 105% | [10] 68.6% | [11] 41.8% | [12] 89.2% | [13] 103% | [14] 95.6% | [16] 74.2% | [17] 80.7% | [18] 83%

CC(=O)/C(=C\c1ccc(Cl)cc1)c1ccccc1
active: [1] 6.01% | [8] -8.06% | [13] -35.2% | [15] 9.45% | [16] 5.06% | [17] 3.78%
inactive: [2] 19% | [3] 15.2% | [4] 51.5% | [5] 57.7% | [6] 39.1% | [7] 28.5% | [9] 23.8% | [10] 30.7% | [11] 47.8% | [12] 14.5% | [14] 25.6% | [18] 10.1%

Cc1ccccc1C1=N[C@@H](Cc2ccccc2)C(=O)c2c(nc3ccccn23)N1
inactive: [1] 122% | [2] 98.4% | [3] 92.8% | [4] 101% | [5] 98.7% | [6] 111% | [7] 108% | [8] 108% | [9] 102% | [10] 95.6% | [11] 104% | [12] 96.9% | [13] 98.8% | [14] 103% | [15] 84.9% | [16] 86.9% | [17] 99.9% | [18] 108%

COc1ccc2oc(=O)cc(C(c3ccc[nH]3)c3ccc[nH]3)c2c1
active: [1] 1.93% | [2] -3.8% | [3] -4.93% | [6] 7.19% | [8] -8.55% | [10] 7.99% | [12] -13.4% | [13] -24.3% | [16] -3.62% | [17] -5.71% | [18] 4.33%
inactive: [4] 34.8% | [5] 38.8% | [7] 25.5% | [9] 18.8% | [11] 22.5% | [14] 25.6% | [15] 13.9%

CC(C)C(C)C(N)C(=O)O (centres undefined)
inactive: [1] 93.7% | [2] 99.6% | [3] 105% | [4] 114% | [5] 115% | [6] 96% | [7] 101% | [8] 111% | [9] 117% | [10] 107% | [11] 102% | [12] 90.7% | [13] 105% | [14] 110% | [15] 92.9% | [16] 94.5% | [17] 101% | [18] 103%

CC(=O)OCC(COC(C)=O)(COC(C)=O)COC(C)=O
inactive: [1] 86.6% | [2] 97.6% | [3] 103% | [4] 102% | [5] 112% | [6] 99.6% | [7] 104% | [8] 103% | [9] 101% | [10] 106% | [12] 112% | [13] 111% | [14] 108% | [15] 93.8% | [16] 111% | [17] 101% | [18] 102%
active: [11] -11.3%

CCCCCCOc1ccc(/C=C/C(=O)c2ccc(B(O)O)cc2)cc1
inactive: [1] 48.4% | [2] 46.2% | [3] 81.2% | [4] 77.3% | [5] 64.6% | [6] 87.3% | [7] 64.7% | [8] 97.1% | [9] 60.3% | [10] 77.4% | [11] 73.9% | [12] 35.2% | [13] 77.1% | [14] 96.8% | [15] 57.5% | [16] 55.6% | [17] 95.6% | [18] 85.4%

COc1cc(CSc2nc3ccc(C)cc3c(=O)n2Cc2ccccc2)cc(OC)c1OC
inactive: [1] 18% | [2] 54.1% | [3] 35.2% | [4] 45.4% | [5] 53.1% | [6] 23.9% | [7] 24.3% | [9] 20.7% | [10] 12.7% | [11] 34.1% | [12] 34.8% | [14] 25.8% | [15] 18% | [16] 25.2% | [17] 43% | [18] 25.3%
active: [8] -22.7% | [13] -5.84%

O=C(c1ccccc1)C(Sc1ccccc1)c1ccccc1 (centres undefined)
inactive: [1] 49.2% | [2] 81.7% | [3] 86.8% | [4] 96% | [5] 78.7% | [6] 103% | [7] 83.8% | [8] 109% | [9] 100% | [10] 82.7% | [11] 90.8% | [12] 92.9% | [13] 107% | [14] 57.8% | [15] 94% | [16] 55.8% | [17] 87.8% | [18] 99.5%

COc1ccc(/C=C2\SC(=S)N(CCCN3CCOCC3)C2=O)c(OC)c1
inactive: [1] 72.5% | [2] 78.4% | [3] 96.1% | [4] 104% | [5] 91.1% | [6] 105% | [7] 115% | [8] 103% | [9] 99.1% | [10] 92.6% | [11] 71.2% | [12] 96.1% | [13] 101% | [14] 105% | [15] 76% | [16] 92.2% | [17] 109% | [18] 97.2%

O=C(Nc1cccc(Cl)c1)OCC(COC(=O)Nc1cccc(Cl)c1)(COC(=O)Nc1cccc(Cl)c1)[N+](=O)[O-]
inactive: [1] 22.4% | [2] 19.5% | [3] 44% | [4] 89.1% | [5] 30.8% | [6] 64.8% | [7] 42.3% | [8] 20.6% | [9] 52.1% | [10] 35.4% | [11] 14.7% | [12] 50.8% | [13] 39.9% | [14] 45.6% | [15] 21.1% | [16] 16.3% | [17] 36.9% | [18] 23.8%

CCSc1nc2c([nH]1)c(=O)n(C)c(=S)n2C
inactive: [1] 118% | [2] 112% | [3] 108% | [4] 99.1% | [5] 114% | [6] 103% | [7] 116% | [8] 112% | [9] 115% | [10] 105% | [11] 99.6% | [12] 118% | [13] 109% | [14] 102% | [15] 113% | [16] 114% | [17] 106% | [18] 103%

CC(C)C[C@H](NC(=O)CCn1ccc2ccccc2c1=O)B(O)O
inactive: [2] 10.4% | [3] 72.4% | [4] 65.6% | [5] 85.9% | [6] 77.8% | [7] 93.6% | [8] 28.8% | [9] 63.3% | [10] 87.9% | [11] 27.6% | [12] 43.4% | [14] 34.1% | [15] 33.9% | [16] 16.9% | [17] 59.9% | [18] 68.8%
active: [1] 8.08% | [13] -39.6%

COc1cc([C@@H]2c3cc4c(cc3[C@H](SC(=N)N)[C@H]3COC(=O)[C@H]23)OCO4)cc(OC)c1OC
active: [2] 8.62% | [6] -4.1% | [7] -0.422% | [8] 1.61% | [10] -0.709% | [13] -31.1% | [16] 0.571% | [17] -1.43% | [18] -0.331%
inactive: [1] 14.1% | [3] 23.5% | [4] 28.2% | [5] 54.7% | [9] 34.2% | [11] 58.6% | [12] 21.7% | [14] 22.5% | [15] 14.4%

O=S(=O)(NCl)c1ccccc1
inactive: [1] 86% | [2] 105% | [3] 103% | [4] 110% | [5] 95.9% | [6] 105% | [7] 107% | [8] 119% | [9] 102% | [10] 103% | [11] 92% | [12] 102% | [13] 98.9% | [14] 107% | [15] 85.5% | [16] 101% | [17] 97.3% | [18] 102%

O=C1NN(c2ccccc2)C(c2cccnc2)=N/C1=C\c1cccnc1
inactive: [1] 73.6% | [2] 83.3% | [3] 106% | [4] 85.8% | [5] 94.3% | [6] 104% | [7] 103% | [8] 89.8% | [9] 87.1% | [10] 91.2% | [11] 96.7% | [12] 101% | [13] 92.4% | [14] 110% | [15] 92.1% | [16] 91.9% | [17] 99% | [18] 95%

C/C=C\COc1cc(C)c(Cl)cc1Cl
inactive: [1] 107% | [2] 99.7% | [3] 99.4% | [4] 108% | [5] 94.7% | [6] 112% | [7] 107% | [8] 116% | [9] 121% | [10] 115% | [11] 105% | [12] 126% | [13] 98% | [14] 96.2% | [15] 98.4% | [16] 110% | [17] 118% | [18] 109%

C=C[C@]1(C)C=C2C(=O)[C@@]3(O)OC(=O)[C@@]4(CCCC(C)(C)[C@H]34)[C@@]2(O)CC1
active: [1] -11% | [2] -25.4% | [3] -56.8% | [4] -71.7% | [5] -74.4% | [7] -92.8% | [8] -90.4% | [9] 0.722% | [10] -6.84% | [11] -52.8% | [12] -93.7% | [13] -90.6% | [14] -42% | [15] 0.55% | [16] -93.4% | [17] -91.3% | [18] 8.33%
inactive: [6] 38.4%
